Laboratory results as given in the supplement of paper PMC8728848.
This is one part of a sample in which the strongest signals are shown more often than they occur.

How the values were obtained:
Assay in all cases: glycan array binding signal (z-score within array); higher = stronger binding
Conditions in all cases: glycan notation: IUPAC condensed, linker removed
[1] = molecular target: Fuc(a1-2)Gal(b1-3)GalNAc(b1-4)[Neu5Ac(a2-3)]Gal(b1-4)Glc
Method in brief: (§1)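 The binding signal is a Z-score computed within each array. Data were drawn from 3228 arrays in the Consortium for Functional Glycomics database, restricted to those with a known protein sequence. Scores were averaged over arrays of the same protein sequence at different concentrations or buffers, and over linkers, and negative values can be taken as non-binding.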

[2] = molecular target: Fuc(a1-2)Gal(b1-4)Glc6S
Method in brief: as §1

[3] = molecular target: Fuc(a1-2)[Gal(a1-3)]Gal(b1-4)[Fuc(a1-3)]GlcNAc
Method in brief: as §1

[4] = molecular target: Fuc(a1-2)[GalNAc(a1-3)]Gal(b1-3)GlcNAc
Method in brief: as §1

[5] = molecular target: Fuc(a1-2)[GalNAc(a1-3)]Gal(b1-3)GlcNAc(b1-3)GalNAc
Method in brief: as §1

[6] = molecular target: Fuc(a1-2)[GalNAc(a1-3)]Gal(b1-4)GlcNAc(b1-2)Man(a1-3)[Fuc(a1-2)[GalNAc(a1-3)]Gal(b1-4)GlcNAc(b1-2)Man(a1-6)]Man(b1-4)GlcNAc(b1-4)[Fuc(a1-6)]GlcNAc
Method in brief: as §1

[7] = molecular target: Fuc(a1-3)[Gal(b1-4)]GlcNAc
Method in brief: as §1

[8] = molecular target: Gal(a1-3)Gal(b1-3)GlcNAc(b1-2)Man(a1-3)[Gal(a1-3)Gal(b1-3)GlcNAc(b1-2)Man(a1-6)]Man(b1-4)GlcNAc(b1-4)GlcNAc
Method in brief: as §1

[9] = molecular target: Gal(a1-3)Gal(b1-4)GlcNAc(b1-6)GalNAc
Method in brief: as §1

[10] = molecular target: Gal(b1-3)GlcNAc(b1-3)Gal(b1-4)GlcNAc(b1-2)[Gal(b1-3)GlcNAc(b1-3)Gal(b1-4)GlcNAc(b1-6)]Man(a1-6)[Gal(b1-3)GlcNAc(b1-3)Gal(b1-4)GlcNAc(b1-2)Man(a1-3)]Man(b1-4)GlcNAc(b1-4)[Fuc(a1-6)]GlcNAc
Method in brief: as §1

[11] = molecular target: Gal(b1-3)[Fuc(a1-4)]GlcNAc(b1-6)GalNAc
Method in brief: as §1

[12] = molecular target: Gal(b1-3)[Neu5Ac(b2-6)]GalNAc
Method in brief: as §1

[13] = molecular target: Gal(b1-4)GlcNAc(b1-2)Man(a1-3)[Gal(b1-4)GlcNAc(b1-2)Man(a1-6)]Man(b1-4)GlcNAc(b1-4)GlcNAc
Method in brief: as §1

[14] = molecular target: Gal(b1-4)GlcNAc(b1-3)Gal(b1-4)GlcNAc(b1-2)[Gal(b1-4)GlcNAc(b1-3)Gal(b1-4)GlcNAc(b1-6)]Man(a1-6)[Gal(b1-4)GlcNAc(b1-3)Gal(b1-4)GlcNAc(b1-2)Man(a1-3)]Man(b1-4)GlcNAc(b1-4)[Fuc(a1-6)]GlcNAc
Method in brief: as §1

[15] = molecular target: Gal(b1-4)GlcNAc(b1-3)Gal(b1-4)GlcNAc(b1-3)Gal(b1-4)GlcNAc(b1-2)Man(a1-3)[Gal(b1-4)GlcNAc(b1-3)Gal(b1-4)GlcNAc(b1-3)Gal(b1-4)GlcNAc(b1-2)Man(a1-6)]Man(b1-4)GlcNAc(b1-4)[Fuc(a1-6)]GlcNAc
Method in brief: as §1

[16] = molecular target: Gal(b1-4)GlcNAc(b1-3)Gal(b1-4)GlcNAc(b1-3)Gal(b1-4)GlcNAc(b1-3)Gal(b1-4)GlcNAc(b1-2)[Gal(b1-4)GlcNAc(b1-3)Gal(b1-4)GlcNAc(b1-3)Gal(b1-4)GlcNAc(b1-3)Gal(b1-4)GlcNAc(b1-6)]Man(a1-6)[Gal(b1-4)GlcNAc(b1-3)Gal(b1-4)GlcNAc(b1-3)Gal(b1-4)GlcNAc(b1-3)Gal(b1-4)GlcNAc(b1-2)Man(a1-3)]Man(b1-4)GlcNAc(b1-4)[Fuc(a1-6)]GlcNAc
Method in brief: as §1

[17] = molecular target: Gal3S(b1-3)GlcNAc
Method in brief: as §1

[18] = molecular target: Gal3S6S(b1-4)GlcNAc6S
Method in brief: as §1

[19] = molecular target: Gal6S(b1-3)GlcNAc
Method in brief: as §1

[20] = molecular target: GlcA3S(b1-3)Gal(b1-4)GlcNAc(b1-3)Gal(b1-4)Glc
Method in brief: as §1

[21] = molecular target: GlcNAc(b1-3)Gal(b1-4)GlcNAc(b1-2)Man(a1-3)[GlcNAc(b1-3)Gal(b1-4)GlcNAc(b1-2)Man(a1-6)]Man(b1-4)GlcNAc(b1-4)[Fuc(a1-6)]GlcNAc
Method in brief: as §1

[22] = molecular target: GlcNAc(b1-3)Gal(b1-4)GlcNAc(b1-3)Gal(b1-4)GlcNAc(b1-2)[GlcNAc(b1-3)Gal(b1-4)GlcNAc(b1-3)Gal(b1-4)GlcNAc(b1-6)]Man(a1-6)[GlcNAc(b1-3)Gal(b1-4)GlcNAc(b1-3)Gal(b1-4)GlcNAc(b1-2)Man(a1-3)]Man(b1-4)GlcNAc(b1-4)[Fuc(a1-6)]GlcNAc
Method in brief: as §1

[23] = molecular target: GlcNAc(b1-3)Gal(b1-4)GlcNAc(b1-3)Gal(b1-4)GlcNAc(b1-3)Gal(b1-4)GlcNAc(b1-2)Man(a1-3)[GlcNAc(b1-3)Gal(b1-4)GlcNAc(b1-3)Gal(b1-4)GlcNAc(b1-3)Gal(b1-4)GlcNAc(b1-2)Man(a1-6)]Man(b1-4)GlcNAc(b1-4)GlcNAc
Method in brief: as §1

[24] = molecular target: GlcNAc(b1-3)GalNAc
Method in brief: as §1

[25] = molecular target: Kdn(a2-3)Gal(b1-4)[Fuc(a1-3)]GlcNAc
Method in brief: as §1

[26] = molecular target: Man(a1-2)Man(a1-3)[Man(a1-2)Man(a1-6)]Man(a1-6)[Man(a1-2)Man(a1-2)Man(a1-3)]Man
Method in brief: as §1

[27] = molecular target: Man(a1-3)[Man(a1-6)]Man(a1-6)[Man(a1-2)Man(a1-3)]Man(b1-4)GlcNAc(b1-4)GlcNAc
Method in brief: as §1

[28] = molecular target: Neu5Ac(a2-3)Gal(b1-3)GlcNAc(b1-2)Man(a1-3)[GlcNAc(b1-4)][Neu5Ac(a2-3)Gal(b1-3)GlcNAc(b1-2)Man(a1-6)]Man(b1-4)GlcNAc(b1-4)GlcNAc
Method in brief: as §1

[29] = molecular target: Neu5Ac(a2-3)Gal(b1-3)]Neu5Ac(a2-3)Gal(b1-4)]GlcNAc
Method in brief: as §1

[30] = molecular target: Neu5Ac(a2-3)Gal(b1-4)GlcNAc(b1-2)Man(a1-3)[Neu5Ac(a2-6)Gal(b1-4)GlcNAc(b1-2)Man(a1-6)]Man(b1-4)GlcNAc(b1-4)GlcNAc
Method in brief: as §1

[31] = molecular target: Neu5Ac(a2-3)Gal(b1-4)GlcNAc(b1-3)Gal(b1-4)GlcNAc(b1-3)GalNAc
Method in brief: as §1

[32] = molecular target: Neu5Ac(a2-3)Gal(b1-4)GlcNAc(b1-3)Gal(b1-4)GlcNAc(b1-6)[Gal(b1-3)]GalNAc
Method in brief: as §1

[33] = molecular target: Neu5Ac(a2-3)Gal(b1-4)GlcNAc(b1-6)[Gal(b1-3)]GalNAc
Method in brief: as §1

[34] = molecular target: Neu5Ac(a2-3)Gal(b1-4)[Fuc(a1-3)]GlcNAc(b1-3)Gal
Method in brief: as §1

[35] = molecular target: Neu5Ac(a2-3)[GalNAc(b1-4)]Gal(b1-4)GlcNAc(b1-3)GalNAc
Method in brief: as §1

[36] = molecular target: Neu5Ac(a2-6)Gal(b1-4)GlcNAc
Method in brief: as §1

[37] = molecular target: Neu5Ac(a2-6)Gal(b1-4)GlcNAc(b1-2)Man
Method in brief: as §1

[38] = molecular target: Neu5Ac(a2-6)Gal(b1-4)GlcNAc(b1-2)Man(a1-3)[Man(a1-6)]Man(b1-4)GlcNAc(b1-4)GlcNAc
Method in brief: as §1

[39] = molecular target: Neu5Ac(a2-6)Gal(b1-4)GlcNAc(b1-2)[Neu5Ac(a2-6)Gal(b1-4)GlcNAc(b1-6)]Man(a1-6)[Neu5Ac(a2-6)Gal(b1-4)GlcNAc(b1-2)Man(a1-3)][GlcNAc(b1-4)]Man(b1-4)GlcNAc(b1-4)GlcNAc
Method in brief: as §1

[40] = molecular target: Neu5Ac(a2-6)Gal(b1-4)GlcNAc(b1-6)[Gal(b1-3)GlcNAc(b1-3)]Gal(b1-4)Glc
Method in brief: as §1

[41] = molecular target: Neu5Ac(a2-6)Gal(b1-4)GlcNAc6S
Method in brief: as §1

[42] = molecular target: Neu5Ac(a2-6)GalNAc
Method in brief: as §1

[43] = molecular target: Neu5Ac(a2-8)Neu5Ac(a2-3)Gal(b1-4)Glc
Method in brief: as §1

[44] = molecular target: Neu5Ac(a2-8)Neu5Ac(a2-8)Neu5Ac(a2-3)[Gal(b1-3)GalNAc(b1-4)]Gal(b1-4)Glc
Method in brief: as §1

[45] = molecular target: Neu5Ac(a2-8)Neu5Gc(a2-3)Gal(b1-4)GlcNAc
Method in brief: as §1

B1: CM2 (Cordyceps militaris) (protein)
chain: MEIAEQNVGKSCAIVNLIPPKEGSNIWTAKQVTIARNLPPNRGTGRHQIDWSFGPVKVTGYVDTTNWEIGVTVSIMGIDLGTVYGNLRDGVVLNVDLFLAKGQVRFYLKNGNEVWVHLSVEIRFDGKFEGDYKIITV
[1]
  glycan array binding signal (z-score): 0.28
[2]
  glycan array binding signal (z-score): -0.639
[3]
  glycan array binding signal (z-score): 1.81
[4]
  glycan array binding signal (z-score): 1.61
[5]
  glycan array binding signal (z-score): 1.29
[6]
  glycan array binding signal (z-score): 0.394
[7]
  glycan array binding signal (z-score): 0.057
[8]
  glycan array binding signal (z-score): -0.635
[9]
  glycan array binding signal (z-score): -0.847
[10]
  glycan array binding signal (z-score): 0.677
[11]
  glycan array binding signal (z-score): 0.038
[12]
  glycan array binding signal (z-score): 0.422
[13]
  glycan array binding signal (z-score): -1.28
[14]
  glycan array binding signal (z-score): 2.29
[15]
  glycan array binding signal (z-score): 3.05
[16]
  glycan array binding signal (z-score): 1.2
[17]
  glycan array binding signal (z-score): 0.015
[18]
  glycan array binding signal (z-score): 3.73
[19]
  glycan array binding signal (z-score): -0.595
[20]
  glycan array binding signal (z-score): 0.06
[21]
  glycan array binding signal (z-score): 2.3
[22]
  glycan array binding signal (z-score): 3.55
[23]
  glycan array binding signal (z-score): -0.287
[24]
  glycan array binding signal (z-score): -0.452
[25]
  glycan array binding signal (z-score): 0.801
[26]
  glycan array binding signal (z-score): 2.53
[27]
  glycan array binding signal (z-score): 2.43
[28]
  glycan array binding signal (z-score): 1.74
[29]
  glycan array binding signal (z-score): 3.98
[30]
  glycan array binding signal (z-score): 0.37
[31]
  glycan array binding signal (z-score): 3.11
[32]
  glycan array binding signal (z-score): -1.25
[33]
  glycan array binding signal (z-score): -0.406
[34]
  glycan array binding signal (z-score): 0.036
[35]
  glycan array binding signal (z-score): 0.919
[36]
  glycan array binding signal (z-score): -0.125
[37]
  glycan array binding signal (z-score): 2.54
[38]
  glycan array binding signal (z-score): -0.907
[39]
  glycan array binding signal (z-score): -0.924
[40]
  glycan array binding signal (z-score): -1.25
[41]
  glycan array binding signal (z-score): -1.69
[42]
  glycan array binding signal (z-score): 0.447
[43]
  glycan array binding signal (z-score): -0.496
[44]
  glycan array binding signal (z-score): -0.622
[45]
  glycan array binding signal (z-score): -1.52
